High-throughput results (PubChem BioAssay)
Compounds with a hit are over-represented: about 10% of the library has one in this group of screens.
G9a block: qHTS Assay for Inhibitors of Histone Lysine Methyltransferase G9a; Potency, µM (doses to about 102 µM), for the others: top-dose activity, negative = inhibition, hits mostly inhibitors; Histone-lysine N-methyltransferase EHMT2 (Homo sapiens), Q96KQ7; G9a H3K9 monomethylation, AlphaScreen, 2 h; 350,000 tested, 8.8% active; also: % is scaled to controls: 0 for no effect and ±100 for the full control effect; nearly all actives have a fitted effect of over 75% in size
Target sequence (Q96KQ7 913-1193 limits assumed): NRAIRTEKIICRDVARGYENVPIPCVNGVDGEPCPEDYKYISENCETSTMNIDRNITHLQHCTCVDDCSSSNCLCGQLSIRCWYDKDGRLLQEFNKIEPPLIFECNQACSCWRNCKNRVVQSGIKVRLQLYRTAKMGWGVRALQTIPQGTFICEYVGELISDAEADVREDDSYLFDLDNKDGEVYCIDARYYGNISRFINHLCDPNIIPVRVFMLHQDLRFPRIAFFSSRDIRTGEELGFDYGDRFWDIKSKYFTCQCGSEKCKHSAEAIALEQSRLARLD
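G9a (20 nM) preincubated 15 min RT with compounds, then 500 nM biotinylated H3K9 peptide and 20 uM SAM added; 2 h RT reaction. Monomethyl-H3K9 product detected by AlphaScreen with anti-H3K9me1 antibody, streptavidin donor and anti-rabbit IgG acceptor beads.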
GLS inhibitor: qHTS for Inhibitors of Glutaminase (GLS). Glutaminase kidney isoform, mitochondrial (Homo sapiens), O94925. GLS enzymatic activity, qHTS titration. Potency, µM (series often up to 45.5 µM), for inactives: at the top dose activity change, negative = inhibition, usual class: inhibitors. 410,000 tested, 0.21% active. AID 624170, 2012; also: % is scaled to controls: 0 for no effect and ±100 for the full control effect
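hKGA; 45 mM KH2PO4 pH 8.2 + 0.02% Tween-20; cpd via pin tool; 1 mM Gln soln; GluOx/HRP/Amplex Red; RT 30 min; fluor. t0 & final.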
HP1b binding inh: HTS for Inhibitors of HP1-beta Chromodomain Interactions with Methylated Histone Tails; Potency, µM (series often up to 114 µM), inactives show at the top dose activity change, negative = inhibition, most hits filed as inhibitors; AID 540317, 2011; 390,000 tested, 0.56% active; AlphaScreen HP1-beta / biotin-H3K9me3 peptide binding; Chromobox protein homolog 1 (Homo sapiens), P83916; also: nearly all actives have a fitted effect of over 70% in size
Target sequence (P83916 whole entry, looked up): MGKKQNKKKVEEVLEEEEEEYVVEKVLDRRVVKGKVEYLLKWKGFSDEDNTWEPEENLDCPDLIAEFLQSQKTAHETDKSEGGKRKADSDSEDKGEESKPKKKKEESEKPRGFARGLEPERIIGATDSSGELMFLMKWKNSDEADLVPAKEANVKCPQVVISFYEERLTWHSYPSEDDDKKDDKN
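Compound inhibition of the preformed complex between 50 nM HP1-beta and 50 nM biotinylated H3K9me3 peptide was read by AlphaScreen. Buffer was PBS pH 7.4 with 0.01% Tween-20. Incubations ran 30 min at room temperature, with 10 ug/mL donor/acceptor beads.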
JMJD2A Tudor inh: qHTS Assay for Inhibitors of JMJD2A-Tudor Domain; Potency, µM (doses to about 114 µM), without a hit: top-dose activity change, negative = inhibition, usual class: inhibitors; 390,000 tested, 4.4% active; AlphaScreen JMJD2A-Tudor / H3K4me3 peptide binding; AID 504339, 2011; also: % is scaled to controls: 0 for no effect and ±100 for the full control effect; nearly all actives have a fitted effect of over 50% in size
BAZ2B block: qHTS Assay for Inhibitors of BAZ2B; Bromodomain adjacent to zinc finger domain protein 2B (Homo sapiens), Q9UIF8; AlphaScreen BAZ2B-H3K14Ac peptide displacement; Potency, µM (titrated, usually from 114 µM), without a hit: at the highest dose activity change, negative = inhibition, actives largely listed as inhibitors; 360,000 tested, 4.4% active; AID 504333, 2011; also: % is scaled to controls: 0 for no effect and ±100 for the full control effect; nearly all actives have a fitted effect of over 60% in size
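AlphaScreen displacement of biotin-H3(5-23)K14Ac peptide (50 nM final) from BAZ2B (50 nM final) in PBS pH 7.4, 0.01% Tween-20; complex preformed 30 min RT, then compounds (top 110 uM) 30 min RT, beads 20 min dark.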
* = called active by the depositor; ? = inconclusive; nt = no result given; ! = a repeat was not active; [ ] = remark or other dose. Calls follow the shape of the dose curve; as a rule, active = well fitted curve in the direction sought with a large enough effect; inconclusive = small, poorly fitted or top-dose-only effect, or another doubt; inactive = no such curve, though single readings can be large; an effect the other way counts as inactive or inconclusive. Potency is read from the fitted curve at half-maximal effect.

SMILES	G9a block	GLS inhibitor	HP1b binding inh	JMJD2A Tudor inh	BAZ2B block
COc1ccc(CNC(=O)C(=O)NCCC2CCCCN2S(=O)(=O)c2cccs2)cc1 (centres undefined)	9.1%[0.501 µM]	1.5%	23.3%	-17.1%	11.8%
COc1ccc(C(C)NC(=O)c2ccc([N+](=O)[O-])cc2)cc1OC (centres undefined)	-10.6%[59 µM]	3.6%	6.6%	-13.6%	8.1%
O=C(CSc1nnc(-c2cccs2)n1CC1CCCO1)c1cc2ccccc2o1 (centres undefined)	44.7µM*	?	18.8%	-30.1%	-29.5%
O=C(N/N=C/c1ccc(-c2ccccc2Cl)o1)c1ccccc1	3.6%	-0.3%	30.4%	-2.3%	-16.9%
COc1cccc(C2/C(=C(\O)c3ccc4c(c3)OCCO4)C(=O)C(=O)N2c2nnc(C)s2)c1 (centres undefined)	-6.2%[0.501 µM]	0.7%	2.7%[57 µM]	-17.1%	?
Cc1ccc2c(c1)c(/C=C/c1cc[n+](C)cc1)c(C)n2C	44.7µM*	0.5%	8.3%	?	-14.8%
Nc1sc2c(c1C(=O)NC1CCS(=O)(=O)C1)CCCC2 (centres undefined)	7.94µM*	1.8%	-6.5%	-34.0%	-6.9%
CC1(C)Cc2c(C#N)c(N)n(-c3ccccc3)c(=S)c2CO1	nt	-9.9%	36.6%	3.9%	-4.9%
C=CCc1ccc(OCCCNC2CCCC2)c(OC)c1	nt	-3.1%	?	79.4µM*	nt
O=S(=O)(Nc1nc(-c2sccc2Cl)cs1)c1cc(Cl)ccc1Cl	?	28.9%	?	50.1µM*	50.1µM*
CCCCC(=O)NC(=S)NNC(=O)CC	7.08µM*	5.9%	50.9%	6.9%[11.4 µM]	17.8%
Cc1c(OCC(=O)NCc2ccccn2)ccc2c3c(c(=O)oc12)CCCC3	?	-10.0%	13.5%[57 µM]	50.1µM*	-13.1%
CCCCN(C)CC(O)Cn1cc(/C=C/C(=O)c2ccc(Br)cc2)c2ccccc21 (centres undefined)	-2.2%[59 µM]	4.2%	-15.2%	70.8µM*	?
COc1ccccc1NS(=O)(=O)c1cccc2nsnc12	nt	-0.9%	1.6%	-11.0%	-5.3%
Nc1nc(N)c(N=O)c(Nc2ccc(Cl)c(Cl)c2)n1	nt	-6.3%	nt	nt	nt
C[C@H](NC(=O)[C@@H]1Cc2ccccc2CN1C(=O)OC(C)(C)C)C(=O)NCC1CCCO1 (some centres undefined)	-7.3%	0.7%	43.2%	-2.3%	-0.1%
CCN(CC)S(=O)(=O)c1cccc(-c2n[nH]c(=S)n2/N=C/c2ccc(Br)cc2)c1	?	-16.0%	1.1%	?	1.0%
Cc1cc(NC(=O)Nc2ccccc2)n(C(C)(C)C)n1	5.2%	-13.3%	14.9%	-16.0%	22.3%
C[C@H](CO)N1C[C@H](C)[C@@H](CN(C)S(=O)(=O)c2ccccc2)Oc2ccc(NC(=O)Cn3cnnn3)cc2C1=O	nt	0.1%	34.8%	-14.2%	nt
CN1C(=O)c2ccc(NC(=S)NC(=O)C(C)(C)C)cc2C1=O	44.7µM*	13.5%	3.7%	-19.9%	7.7%
Cc1nc(CC(=O)NNS(=O)(=O)c2ccc3ccccc3c2)cs1	-3.9%[59 µM]	9.1%	28.8%	-4.2%	-37.2%
C/C(=C\c1cccc(Cl)c1Cl)C(=O)c1c(C)cc(C)[nH]c1=O	22.9%	-4.0%	36.1%	-29.2%	-7.6%
O=C(NCSc1ccncn1)c1ccccc1	?	-2.9%	-25.1%	20µM*	?
O=C(C1CCN(C2CC(=O)N(c3cccc(Cl)c3)C2=O)CC1)N1CCCCCC1 (centres undefined)	10µM*	1.5%	40.0%	-15.4%	3.5%
COc1cc(C(=O)Nc2ccc(S(=O)(=O)N3CCCCC3)cc2)ccc1OCC(=O)N1CCOCC1	nt	6.4%	27.9%	-4.5%	nt
SMILES	G9a block	GLS inhibitor	HP1b binding inh	JMJD2A Tudor inh	BAZ2B block
Cc1ccc(S(=O)(=O)Nc2c(O)c3ccccc3oc2=O)cc1C	50.1µM*	0.3%	-0.8%	-1.4%	5.1%
Cc1ccc(C)c(NC(=S)N/N=C2/CCCCc3ccccc32)c1	-33.8%[59 µM]	16.6%	?	-35.6%	?
CC(C(=O)NC1CCCC1)N(C(=O)c1ccc(-c2ccccc2)[nH]1)c1ccccc1F (centres undefined)	-0.9%[59 µM]	-9.2%	-33.0%	22.4µM*	?
CC1CCN(CC[C@H]2CCCN2S(=O)(=O)c2cccc(O)c2)CC1	25.1µM*!	5.4%	52.7%	-13.8%	4.0%
Cc1nn(-c2nnc(NC3CCCCC3)nn2)c(C)c1Br	22.4µM*	3.9%	?	44.7µM*	14.1µM*
COc1cccc(CNCC(=O)NC(=O)NC2CCCC2)c1	nt	-14.2%	?	22.4µM*	nt
O=C(CSc1ncn[nH]1)c1ccco1	5.62µM*	-1.3%	?	-4.6%[11.4 µM]	0.0%
O=C(NCCc1ccccc1)C1CCCN(c2cnccn2)C1 (centres undefined)	nt	1.5%	?	28.2µM*	-6.6%
CC(=O)c1cc2c(cc1NC(=O)CCC1CCCC1)OCO2	146.9%[59 µM]	nt	nt	nt	126.1%
Cc1nnc(C)n1/N=C/c1ccc(-c2ccccc2Cl)o1	50.1µM*	-6.9%	-12.0%	?	-12.0%
O=C(OCC(=O)N1N=C(c2ccc(Cl)cc2)CC1c1ccco1)c1cccnc1 (centres undefined)	nt	-6.9%	?	35.5µM*	nt
O=C(O)c1ccccc1C(=O)Nc1ccc(Oc2ccccc2)cc1	nt	0.0%	5.8%	-25.4%	-14.5%
Cc1cc(=O)c2cc3nc(-c4cccnc4)oc3c(Br)c2o1	39.8µM*	nt	nt	nt	79.4µM*
Cc1ccc(-n2c(C)cc(C(=O)CSc3nncs3)c2C)cc1	?	-1.1%	-8.9%	?	-65.0%
COc1ccc(N2CC(C(=O)Nc3nnc(SCC(=O)N4CCCC4)s3)CC2=O)cc1 (centres undefined)	nt	2.0%	22.4%	-19.9%	-8.0%
CCOc1cc(CN2CCN(C(=O)c3cccc4ccccc34)CC2)ccc1OC	22.4µM*	4.0%	?	20µM*	50.1µM*
